Most compounds without a hit are left out; they make up all but 3.1% or so of the library.
GLS inhibitor: blocks human kidney-isoform glutaminase activity; AID 624170; GLS enzymatic activity, qHTS titration; 0.21% of 410,000 active; Potency, µM (doses to about 45.5 µM), for inactives: top-dose activity change, negative = inhibition, most hits filed as inhibitors; further: potency means the concentration at half of the fitted maximal effect
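hKGA in 45 mM KH2PO4 pH 8.2, 0.02% Tween-20 with pin-transferred compounds; 1 mM L-glutamine (stock) plus glutamate oxidase/HRP/Amplex Red coupling added. Fluorescence read initially and after 30 min at RT.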
PI4K2A block: blocks human PI4K2A kinase activity | purified PI4K2A, ADP-Glo luminescence, 1 h; active compounds read low | activity change, negative = inhibition, % at 76.9 µM | 0.13% of 420,000 active | AID 1346378; in the data active means activity change below about -50%; inconclusive means mostly about -30% to -49%;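 further: -100% = wells without enzyme as full effect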
Target sequence (Q9BTU6 whole entry, looked up): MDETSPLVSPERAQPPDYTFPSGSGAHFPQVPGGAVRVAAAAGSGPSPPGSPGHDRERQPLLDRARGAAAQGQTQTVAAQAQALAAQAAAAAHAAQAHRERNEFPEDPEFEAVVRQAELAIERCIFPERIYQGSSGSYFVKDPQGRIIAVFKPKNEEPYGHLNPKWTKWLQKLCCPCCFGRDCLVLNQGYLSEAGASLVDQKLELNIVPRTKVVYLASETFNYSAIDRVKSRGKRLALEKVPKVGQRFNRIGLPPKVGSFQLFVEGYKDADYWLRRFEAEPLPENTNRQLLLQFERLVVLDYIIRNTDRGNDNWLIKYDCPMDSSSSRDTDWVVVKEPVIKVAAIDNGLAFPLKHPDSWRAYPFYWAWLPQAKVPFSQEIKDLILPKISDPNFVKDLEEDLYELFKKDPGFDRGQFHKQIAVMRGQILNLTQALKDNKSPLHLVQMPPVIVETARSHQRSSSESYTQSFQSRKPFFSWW
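In this quantitative HTS, ADP production by PI4K2A was quantified luminescently after 1 h at ambient temperature; 100 microM adenosine served as plate-quality control.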
VDR inhibitor: inhibitors of human vitamin D receptor; P11473; VDR-SRC2-3 peptide fluorescence polarization, 2 h; Potency, µM, for the others: max response, negative = inhibition, most hits filed as inhibitors; 0.93% of 400,000 active; AID 504847; further: potency means the concentration at half of the fitted maximal effect
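Signal is fluorescence polarization, reporting how far test compounds block the interaction of VDR with the SRC2-3 coregulator peptide after a 2 h room-temperature incubation.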
KAT2A inh: inhibitors of human GCN5L2 histone acetyltransferase | AID 504327 | Potency, µM (highest dose often 58.9 µM), for inactives: at the highest dose activity change, negative = inhibition, usual class: inhibitors | GCN5L2 HAT assay, ThioGlo1 CoA-SH fluorescence | 0.21% of 390,000 active | Q92830; further: potency means the concentration at half of the fitted maximal effect
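Fluorescence readout, Ex340nm/Em540nm: ThioGlo1 (50uM final) reacts with free CoA thiol released as 20nM GCN5L2 acetylates H3(1-25) peptide (75uM) using acetyl-CoA (70uM). Compound and enzyme sat 15 min beforehand; 20 min room-temperature reaction.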
PLK1 PBD block: blocks phosphopeptide binding to human PLK1 polo-box domain | P53350 | Plk1 PBD binding of FITC phosphopeptide, fluorescence polarization | Potency, µM, for inactives: max response, negative = inhibition, usual class: inhibitors | 2.8% of 360,000 active | AID 720504; further: potency means the concentration at half of the fitted maximal effect; series mostly up to about 57 µM; nearly all actives have a fitted effect of over 65% in size
* hit, by the source's call; ? = inconclusive; / = not tested or not shown. Unless noted, the call rests on the fitted dose curve; in most records, active means well fitted curve in the direction sought with a large enough effect; inconclusive means small, poorly fitted or top-dose-only effect, or another doubt; inactive means no such curve, though single readings can be large; an effect the other way counts as inactive or inconclusive. Unless noted, on the % scale 0 is the no-effect control and ±100 the full control effect.

SMILES	GLS inhibitor	PI4K2A block	VDR inhibitor	KAT2A inh	PLK1 PBD block
CCOC(=O)Cc1csc(NS(=O)(=O)c2ccc(Cl)cc2)n1	-1.2%	-1.6	-17.0%	0.9%	2.2%
C[C@H]1[C@H](NC(=O)c2cccc(Cl)c2)CC[C@@]23CCCN2C(=O)CCC[C@@H]13	/	-3.2	/	/	/
Cc1cc(NC(=O)CSc2nnc(-c3ccccc3)n2C)no1	0.0%	-4.0	-7.2%	13.9%	23.8µM*
COc1ccc(OC)c2sc(N(CCCN(C)C)C(=O)CCS(=O)(=O)c3ccccc3)nc12	11.8%	1.6	?	0.0%	7.52µM*
O=C(c1cccs1)N(Cc1ccco1)Cc1cc2ccccc2[nH]c1=O	8.9%	-6.9	-23.7%	-9.9%	26.7µM*
Cc1c(C(=O)NCc2ccco2)oc2ccc(Br)cc12	-12.8%	-3.8	-8.2%	-29.0%	-6.8%
NCCC[C@@H](CC(=O)N[C@@H]1CCCC[C@H]1C(=O)N[C@H](CC(=O)N[C@@H](CCC(=O)O)CC(=O)O)Cc1ccccc1)NC(=O)C[C@H](CO)NC(=O)[C@@H]1CNCC[C@H]1N	/	/	7.4%	/	/
CC(C)[C@H](N)C(=O)N[C@H](C(=O)N1CCC2CCN(S(=O)(=O)c3ccccc3)CC21)C(C)C (stereo partly specified)	/	-1.2	/	/	/
O=C1C=CC(=O)N1	15.9%	1.3	39.8µM*	-3.6%	29.9µM*
O=C(CCCl)Nc1cccc2cccnc12	/	/	-8.9%	/	/
COc1cccc(NC(=O)CN2CCN(S(=O)(=O)c3ccc(C(C)C)cc3)CC2)c1	8.3%	-5.5	-1.5%	?	29.9µM*
N#Cc1c(-c2ccco2)nc(SCc2ccc(F)cc2)[nH]c1=O	0.7%	-9.1	-9.8%	-8.1%	23.8µM*
COc1ccc(/C=C2/SC(=S)N(NS(=O)(=O)c3ccccc3)C2=O)cc1	?	-5.6	?	-7.8%	?
Cc1nc2cnc(N(C)C)nc2n(C2CC2)c1=O	/	/	-5.4%	-16.4%	/
O=C(O)c1cccc(N2C(=O)C3C4C=CC(C4=C(c4ccccc4)c4ccccc4)C3C2=O)c1 (stereo unspecified)	17.1%	-4.5	1.1%	1.4%	29.9µM*
CN(C)c1ccc(N=Cc2nc(-c3ccccc3)oc2O)cc1	6.7%	-2.4	-4.8%	-1.0%	13.4µM*
O=c1[nH]sc2cc(Cl)ccc12	/	0.4	/	/	/
CC(=O)Oc1ccccc1N(C(C)=O)S(=O)(=O)c1ccc2ccccc2c1	0.0%	-3.4	-19.1%	-3.6%	?
O=C1NN(c2ccc(Br)cc2)C(=O)/C1=C\c1ccc(O)cc1O	34.2%	-3.9	-2.4%	-18.9%	29.9µM*
CC(C)(C)OC(=O)NCCCCC1=CC2=CC(=O)C(C)(OC(=O)C3CCCC3)C(=O)C2=CO1 (stereo unspecified)	/	/	8.4%	/	/
CC1=CC(C#N)(C#N)C(C#N)(C#N)C(c2ccccc2)N1 (stereo unspecified)	/	/	/	-4.1%	/
O=C1CCCc2nc(N3CCN(c4ccccc4)CC3)ncc21	12.7%	-2.2	-4.0%	-0.7%	29.9µM*
CC(=O)Nc1ccc(NS(=O)(=O)c2ccc3ccccc3c2)cc1	-14.3%	-8.1	?	-6.6%	7.52µM*
O=C(NCc1ccc2c(c1)OCO2)c1cc2c(s1)CSC2	19.1%	-19.9	-12.6%	-5.1%	-26.9%
O=C(CN1C(=O)c2cccc3cccc1c23)NCc1cccnc1	1.0%	0.9	2.2%	31.6µM*	-8.8%
SMILES	GLS inhibitor	PI4K2A block	VDR inhibitor	KAT2A inh	PLK1 PBD block
CCOC(=O)/C(C#N)=C/c1cn(CCC(=O)O)nc1-c1ccccc1	-1.9%	-0.6	-28.8%	-1.6%	29.9µM*
COC(=O)C1(CO)NC(c2cccs2)C2C(=O)N(c3ccccc3)C(=O)C21 (stereo unspecified)	1.1%	1.3	17.9%	-1.8%	26.7µM*
O=C(NCc1ccco1)c1cc2cc(Br)ccc2o1	-19.6%	4.5	89.1µM*	-13.4%	10.6µM*
C/C(=N/OC(=O)c1ccc(C)cc1)c1ccc(N2C(=O)C3CCCCC3C2=O)cc1 (stereo unspecified)	14.9%	-5.3	?	-0.6%	29.9µM*
Cc1ccc(-c2nc3ncccn3c2NC(=O)Nc2ccc(F)cc2)cc1	/	-2.8	/	/	/
c1cncc(-c2ccc3ncnc(NC4CCNCC4)c3c2)c1	/	/	-14.7%	-13.6%	/
COc1ccc(-c2cc(-c3ccccc3)nc(SC(C)C(=O)O)c2C#N)cc1 (stereo unspecified)	-24.3%	2.6	?	-4.9%	26.7µM*
COc1ccccc1CNS(=O)(=O)N(C)C	0.3%	-1.3	7.0%	3.7%	21.2µM*
CC(C)CCNC(=O)C(CC(C)C)NC(=O)C1OC1C(=O)O (stereo unspecified)	/	/	1.7%	2.5%	/
O=C(Nc1ccccc1)/C(=C\c1ccc2c(c1)OCO2)NC(=O)c1ccco1	10.5%	0.7	-28.8%	-8.9%	23.8µM*
CC(C)C(=O)Nc1cc(S(=O)(=O)N2CCOCC2)ccc1N1CCCCC1	?	6.1	70.8µM*	-3.0%	23.8µM*
O=P(O)(O)OP(=O)(O)OP(=O)(O)O	-17.0%	/	6.9%	4.6%	/
CC1CCCN(CCOc2ccc(Br)cc2)C1 (stereo unspecified)	-20.5%	-8.3	-20.7%	-3.6%	-0.6%
O=C(NCCc1ccccc1)C1CCCN1C(=O)Nc1ccc(F)cc1 (stereo unspecified)	4.3%	3.5	-31.6%	6.4%	18.9µM*
O=C(NCCCN1CCN(CCCNC(=O)c2ccccc2F)CC1)c1ccccc1F	7.5%	0.3	3.4%	0.9%	0.3%
Nc1ccc2cc3[nH]c4cc(N)ccc4c3nc2c1	-1.3%	-14.8	33.4%	/	2.38µM*
CCOC(=O)C1=C(N)Oc2ccc(Br)cc2C1C(C#N)C(=O)OCC (stereo unspecified)	/	/	5.62µM*	-23.4%	/
CN(C)CCNC(=O)C(c1ccccc1)c1ccccc1	9.0%	-10.6	-18.7%	-3.4%	4.8%
O=C1/C(=C/c2cccnc2)SC(=S)N1NS(=O)(=O)c1ccccc1	-10.1%	-6.7	-20.4%	?	-10.4%
CC(C)C1Nc2ccc(C(=O)N3CCN(c4ccccn4)CC3)cc2NC1=O (stereo unspecified)	1.1%	1.0	27.9%	-7.3%	-15.0%
CC(C)(C)OC(=O)N[C@@H](Cc1ccccc1)c1nnc(SCC(N)=O)o1	-2.3%	-1.3	-27.9%	-0.1%	-8.6%
O=C(Cn1cnc2sc3c(c2c1=O)CCCC3)NCC(=O)Nc1c(F)cccc1F	3.2%	-6.5	-13.1%	-5.3%	33.6µM*
CC1=C(C(=O)NCc2cccc(Cl)c2)C2(CCCCCC2)OC1=O	-11.2%	-8.5	2.4%	-14.0%	/
CO/N=C(/C(=O)N[C@@H]1C(=O)N2C(C(=O)O)=C(COC(N)=O)CS[C@H]12)c1ccco1	-28.2%	/	50.1µM*	?	/
C[C@@H]1CCCCO[C@@H](CN(C)C(=O)c2ccncc2)[C@@H](C)CN([C@H](C)CO)C(=O)c2cc(N(C)C)ccc2O1	25.1%	-2.8	/	/	?

Bioassay records as filed in PubChem BioAssay.
